# HepG2 viability: qHTS for Inhibitors of TGF-b: Cytotox Counterscreen; AID 588856, 2011; Potency, µM (titrated, usually from 46.1 µM), for inactives: at the top dose activity change, negative = cytotoxicity, actives largely listed as cytotoxic; 410,000 tested, 0.76% active; HepG2 CAGA-GFP viability, ATP luminescence, 18 h; also: potency is read from the fitted curve at half-maximal effect
#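 HepG2 CAGA-GFP cells (1000/well, DMEM with 1% FBS) received compound, then TGF-beta at 500 pg/mL final, and were incubated 18 hours at 37 degrees C. Viability was read by CellTiter-Glo luminescence. Media-only wells were set as complete cell-killing and DMSO as no toxicity.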
# TDP1 inh: qHTS Assay for Inhibitors of Tyrosyl-DNA Phosphodiesterase (TDP1). Potency, µM (top dose mostly 130 µM), without a hit: top-dose activity change, negative = inhibition, usual class: inhibitors. 350,000 tested, 0.28% active. recombinant TDP1, AlphaScreen DNA substrate cleavage. AID 485290, 2010; also: potency is read from the fitted curve at half-maximal effect; % is scaled to controls: 0 for no effect and ±100 for the full control effect; nearly all actives have a fitted effect of over 40% in size
# Target sequence (Q9NUW8 whole entry, looked up): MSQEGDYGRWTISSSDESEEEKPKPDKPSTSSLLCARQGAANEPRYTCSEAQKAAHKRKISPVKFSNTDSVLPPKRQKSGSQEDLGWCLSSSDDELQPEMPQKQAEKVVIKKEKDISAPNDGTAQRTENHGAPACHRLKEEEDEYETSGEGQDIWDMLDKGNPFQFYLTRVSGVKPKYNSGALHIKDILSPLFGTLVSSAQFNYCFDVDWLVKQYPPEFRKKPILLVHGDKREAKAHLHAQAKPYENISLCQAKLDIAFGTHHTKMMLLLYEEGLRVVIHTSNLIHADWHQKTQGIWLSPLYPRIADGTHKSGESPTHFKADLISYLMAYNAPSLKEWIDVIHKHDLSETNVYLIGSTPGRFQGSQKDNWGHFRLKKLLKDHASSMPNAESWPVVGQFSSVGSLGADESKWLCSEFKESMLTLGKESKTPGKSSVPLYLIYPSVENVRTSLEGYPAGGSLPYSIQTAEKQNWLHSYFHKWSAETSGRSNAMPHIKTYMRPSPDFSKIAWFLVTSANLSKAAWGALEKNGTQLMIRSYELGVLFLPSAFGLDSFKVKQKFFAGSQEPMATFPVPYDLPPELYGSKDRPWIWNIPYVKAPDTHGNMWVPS
#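 Here, a 5' biotin and 3' phosphotyrosine-FITC DNA oligonucleotide reports Tdp1 activity: intact substrate bridges AlphaScreen beads, while cleavage leaves a 3' phosphate and drops signal. All incubations at room temperature.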
# IL-1B inflam inh: qHTS for Inhibitors of Inflammasome Signaling: IL-1-beta AlphaLISA Primary Screen | activity change, % at 57.5 µM | AID 743279, 2014 | 360,000 tested, 4.7% active | THP-1 LPS/ATP IL-1B secretion, AlphaLISA, 16 h; hits give low values; in the data active = activity change below about -50%; inconclusive = mostly about -30% to -49%; also: % is scaled to controls: 0 for no effect and ±100 for the full control effect
#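 Secreted IL-1B measured by AlphaLISA bead assay after 16 h compound exposure of THP-1 cells; compounds (final up to 57.5 uM) added 1 h before LPS (250 ng/mL) and ATP (1.25 mM) stimulation; lower signal means less secretion.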
# TGFb SMAD3 inh: qHTS for Inhibitors of TGF-b; HepG2 CAGA-GFP TGF-b/SMAD3 reporter, GFP fluorescence, 18 h; TGF-beta stimulated, 500 pg/mL final; Potency, µM (highest dose often 46.1 µM), inactives show at the top dose activity, negative = inhibition, most hits filed as inhibitors; 410,000 tested, 1.2% active; AID 588855, 2011; also: potency is read from the fitted curve at half-maximal effect; % is scaled to controls: 0 for no effect and ±100 for the full control effect; nearly all actives have a fitted effect of over 65% in size
#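 HEPG2 CAGA-GFP reporter cells (1000/well, DMEM with 1% FBS) received compounds, then recombinant TGF-beta at 500 pg/mL final for 18 hours at 37 degrees C. Per-cell GFP summed per well was normalised to unstimulated and stimulated DMSO controls before curve fitting.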
# DT40 TDP1 CPT: qHTS for Inhibitors of human tyrosyl-DNA phosphodiesterase 1 (TDP1): qHTS in cells in presence of CPT. Potency, µM (highest dose often 46.2 µM), for inactives: at the top dose activity change, negative = growth inhibition, actives largely listed as inhibitors. 420,000 tested, 12% active. chicken DT40 Tdp1-/-;hTDP1 cells + 20 nM CPT, ATP luminescence, 48 h; also: potency is read from the fitted curve at half-maximal effect; % is scaled to controls: 0 for no effect and ±100 for the full control effect; nearly all actives have a fitted effect of over 55% in size
#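 Chicken DT40 Tdp1-/- cells stably complemented with human TDP1 were seeded at 400 cells/well in medium containing 20 nM camptothecin, exposed to pin-transferred compounds, and grown at 37 °C for at least 48 hr. Viability was read as ATP luminescence.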
# TDP1 cell noCPT: qHTS for Inhibitors of human tyrosyl-DNA phosphodiesterase 1 (TDP1): qHTS in cells in absence of CPT; DT40 Tdp1-/- hTDP1 cells, no CPT, ATP luminescence, 48 h; Potency, µM (titrated, usually from 46.2 µM), for inactives: at the top dose activity change, negative = growth inhibition, usual class: inhibitors; 420,000 tested, 15% active; also: potency is read from the fitted curve at half-maximal effect; % is scaled to controls: 0 for no effect and ±100 for the full control effect; nearly all actives have a fitted effect of over 55% in size
#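 Seeded 400 DT40-hTDP1 cells/well (vehicle DMSO, no 20 nM CPT); pinned compounds; ≥48 hr at 37 °C; CellTiter-Glo luminescence as viability measure.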
# An asterisk follows results filed as active; u = inconclusive; x = not tested or not shown; [ ] = dose if it differs, or a comment. Hits are enriched below; roughly 19% of the tested compounds scored in any of these assays. Unless noted, calls follow the shape of the dose curve; as a rule, active = well fitted curve in the direction sought with a large enough effect; inconclusive = small, poorly fitted or top-dose-only effect, or another doubt; inactive = no such curve, though single readings can be large; an effect the other way counts as inactive or inconclusive.
SMILES,HepG2 viability,TDP1 inh,IL-1B inflam inh,TGFb SMAD3 inh,DT40 TDP1 CPT,TDP1 cell noCPT
COc1ccccc1NC(=O)CCSCCC(=O)Nc1ccccc1OC,8%,-4%,21,16%,7%,u
CCOCCCNC(=O)N[C@H](C(=O)OC)C(C)CC (stereo partly drawn),10%,3%,16,7%,1%,-1%
Cc1ccc(-c2csc(C(O)(c3ccccc3)C(F)(F)F)n2)cc1C (stereo not drawn),-97%,x,0,u,u,16µM*
CCCCCCN1CCN(C2CN(Cc3cn(Cc4ccc(C)cc4)nn3)S(=O)(=O)C2)CC1 (stereo not drawn),x,x,-14,x,u,26µM*
Cc1nn(CC(=O)NCc2ccc(N(C)C)cc2)c(=O)c2nn(-c3ccccc3)c(C)c12,-1%,-6%,x,2%,u,u
CCOC(=O)Cc1csc(NC(=S)NC(=O)CC(C)C)n1,1%,4%,36,-12%,-4%,-24%
CCN(Cc1ccccc1)C(=O)Cn1cc(S(=O)(=O)Cc2cccc(Cl)c2)c2ccccc21,-32%,5%,x,-24%,u,u
CC(C)(C)c1cc(C(=O)O)n(Cc2ccc(Cl)cc2Cl)n1,-3%,0%,23,2%,15µM*,-13%
C#CCN(Cc1ccc(OC)cc1)S(=O)(=O)C=C,15%,x,x,-22%,u,u
CCN(CC)S(=O)(=O)c1cccc(N=Nc2sc(N)nc2C)c1,-40%,x,0,-18%,u,-29%
O=C1CC(c2ccccc2)CC2=C1C1(CCCCC1)N=C(Nc1nc3ccccc3o1)N2 (stereo not drawn),x,1%,x,x,x,x
O=C(COC(=O)/C=C/c1cccc(Br)c1)Nc1cccc(S(=O)(=O)NC2=NCCC2)c1,-6%,0%[56.1 µM],-16,-2%,-14%,4.1µM*
CCOc1ccc(-c2[nH]ncc2Oc2ccccc2OC)c(O)c1,-49%,10%,-20,u,-24%,u
Cc1nn2c(=O)cc(COc3ccc(/C=C(\C#N)C(=O)Nc4ccccc4)cc3Cl)nc2s1,-18%,x,x,u,-10%,21µM*
CCOc1ccc(C(=O)Nc2cccc(NC(=O)c3cccs3)c2)cc1[N+](=O)[O-],-4%,5%,-25,-24%,u,18µM*
NNC(=O)c1oc2nc(-c3ccc(Cl)cc3)cc(-c3ccccc3)c2c1N,-15%,x,-82*,-5%,u,-29%
CCOC(=O)CC1(NC(=O)C2CCC(=O)N(Cc3ccccc3OC)C2)CCCCC1 (stereo not drawn),-11%,4%,-1,-4%,-1%,-1%
CCc1cccc(C)c1NC(=O)CCCn1nc(C)c2sc3ccccc3c2c1=O,0%,3%,x,8%,-5%,-14%
CCOc1ccccc1N1CC(c2nc3ccccc3n2CCCOc2ccccc2OC)CC1=O (stereo not drawn),5%,-3%,x,-2%,u,-26%
O=C(CCl)Nc1cccc(Oc2cnccn2)c1,-97%,x,-88*,16µM*,18µM*,9.2µM*
CCc1ccccc1NC(=O)c1cc(S(=O)(=O)N2CCCc3ccccc32)ccc1F,-17%,0%,x,-12%,16µM*,18µM*
O=C(COc1cccc2c1CCN(Cc1ccc(Br)cc1)C2=O)NCc1ccco1,-4%,2%,-28,u,18µM*,23µM*
COc1cccc(N2CC(NC(=O)c3ccc(S(=O)(=O)N4CCCCC4)cc3)CC2=O)c1 (stereo not drawn),-1%,5%,x,-25%,u,u
CC1CCN(S(=O)(=O)c2ccc3ccccc3c2)CC1,-41%,-5%,-5,1%,-2%,-14%
COC(=O)c1sc(NC(=O)c2cc3c(s2)CCCC3)nc1C,-17%,5%,-52*,2%,-16%,21µM*
SMILES,HepG2 viability,TDP1 inh,IL-1B inflam inh,TGFb SMAD3 inh,DT40 TDP1 CPT,TDP1 cell noCPT
CCOC(=O)C1=C(CSc2nc3ccccc3s2)NC(=O)NC1c1cccc([N+](=O)[O-])c1 (stereo not drawn),-36%,6%,-17,-14%,18µM*,u
COc1ccc(C(=O)CN2CCN(c3ccc(F)cc3)CC2)cc1,9%,x,7,4%,1%,-7%
COc1ccc(-c2c(C)nn3c(N4CCCCCC4)cc(C)nc23)cc1OC,-25%,x,-82*,u,23µM*,26µM*
O=C1C=CC(=O)N1CCCCCCCCCCN1C(=O)C=CC1=O,-28%,x,-87*,13µM*,0.58µM*,1.3µM*
O=S(=O)(c1ccc2nc(Nc3ccccc3)ccc2c1)N1CCCCC1,-31%,-4%,-67*,u,u,16µM*
O=C(OCc1cn([C@H]2CN(C(=O)C3CCCCC3)[C@@H](c3ccc(Cl)cc3)C[C@@H]2O)nn1)c1ccccc1,-40%,x,-20,u,u,21µM*
Cc1cc(NS(=O)(=O)c2ccc(NC(=O)COc3cc(C)c(Br)cc3C(C)C)cc2)no1,-94%,x,x,u,u,u
COC(=O)[C@@]12CCCN1[C@H](c1ccc(-c3ccc(F)cc3)cc1)[C@H]1C(=O)N(C)C(=O)[C@H]12,-7%,-1%,6,-1%,u,u
O=C(CCl)N1c2ccccc2Sc2c1ccc1ccccc21,-105%,x,-102*,0%,3.7µM*,5.8µM*
CCNc1nc(NCC)n2c(SC(C(=O)Nc3cc(C)ccc3OC)c3ccccc3)nnc2n1 (stereo not drawn),3%,8%,-104*,-8%,u,u
O=C(Nc1cccc2ccccc12)/C(=C/c1cccc([N+](=O)[O-])c1)NC(=O)c1cccs1,-63%,-1%,8,-26%,4%,u
CCC1c2ccc(C)n2CCN1C(=O)Nc1ccccc1C(=O)OC (stereo not drawn),-22%,4%,-7,-20%,u,u
CCOC(=O)Cn1c(=O)oc2cc(S(=O)(=O)NCc3ccc(F)cc3)ccc21,-12%,5%,x,u,-5%,-25%
